# Measurements as given in PubChem BioAssay (NCATS).
# Inconclusive results are not listed. Values without a mark were called inactive. Calls of active or inactive are those of the source. Calls follow the shape of the dose curve; as a rule, active = well fitted inhibition curve with a large enough effect; inconclusive = small, poorly fitted or top-dose-only effect; inactive = no such curve, though single readings can be large or run the other way. Where a SMILES comes first, the peptide text is derived from it. Bridges are numbered along the chain shown (N, C = ends). [ ]: non-standard residue; d: D form. NMeY = CN[CH](Cc1ccc(O)cc1)C(=O)O
# Test system: Zika virus NS2B-NS3 protease (linked construct)
# Test: Primary screen NINDS Rhodamine qHTS for Zika virus inhibitors (AID 1347160); also: nearly all actives have a fitted effect of over 55% in size
# Details: purified NS2B-NS3 protease, Rhodamine110 substrate fluorescence; series mostly up to 57.1 µM; activity change, negative = inhibition: at the top concentration
# Text: Avindra Nath, Ph.D., National Institute of Neurological Disorders and Stroke (NINDS), Bethesda, MD
# Radhakrishnan Padmanabhan, Ph.D., Georgetown University (GU), Washington D.C.
# Zika Virus causes congenital defects, including microcephaly and is associated with Guillain-Barre syndrome, eningoencephalitis and myelitis in infected adult. […] Using a target-based approach, we hope to establish a screening paradigm to uncover novel, cell-active NS2B-NS3 protease (Zika Virus) specific inhibitors from NCATS' collection of small molecules using qHTS.
# Four assay panel was created to identify potential Zika Virus inhibitors. Namely, (1) GU unlinked NS2B-NS3 AMC tagged protease qHTS, (2) GU unlinked NS2B-NS3 Rhodamine tagged protease qHTS, (3) NINDS linked NS2B-NS3 AMC tagged protease qHTS, (4) NINDS linked NS2B-NS3 Rhodamine tagged protease qHTS. Active compounds were re-acquired and re-screened to confirm inhibition. Inhibitors were further screened against various confirmatory and counterscreens in dose response format.
# Early Translation Branch (ETB)
# National Center for Advancing Translational Sciences (NCATS), Rockville, MD
# National Institute of Health (NIH), Bethesda, Maryland
# For the linked assay, Nath lab (NINDS) provided the purified linked NS2B-NS3 protease which is consists of hydrophilic domain of NS2B linked to the NS3 protease domain by a flexible (-[…]-) linker. Control compound aprotinin is obtained from Thermo Scientific (#78432; Waltham, Massachusetts). Rhodamine110 substrate ([N-Cbz]-Nle-Lys-Arg-Arg-Rhod110-Arg-Arg-Lys-Nle-[N-Cbz]) was purchased from either Genscript or Bachem.
# 1536-well Protease (Rhodamine110 Substrate) Assay:
# Briefly, 3 microL of enzyme (25 nM final concentration), in assay buffer (10 mM Tris-HCl pH 8.0 with 0.01% Tween 20) were dispensed into a 1,536-well solid-bottom black plate (Greiner Bio One, Monroe, NC). Twenty-three nL of compounds (final concentration range 7.28 nM to 114 microM) or control Aprotinin (final concentration range 3.47 nM to 114 microM) were transferred via Wako Pin-tool (Wako Automation, Richmond, VA). Samples were incubated (room temperature, protected from light) for 15 minutes followed by a 1 microL Rhodamine110 substrate addition (1.5 microM final concentration). Plates were then immediately read on a ViewLux High-throughput CCD imager (PerkinElmer, Waltham, MA) equipped with FITC fluorescence optics (480(20) nm excitation, 540(25) nm emission), then incubated (room temperature, protected from light) for 15 minutes (~15% conversion). The change in fluorescence intensity over the 15-minute reaction period was normalized against no-inhibitor and no-enzyme controls and the resulting percent inhibition data were fitted to a 4-parameter Hill equation. Aprotinin was used as intraplate control.
# % is scaled to controls: 0 for no effect and ±100 for the full control effect; potency is read from the fitted curve at half-maximal effect.
SMILES,"activity change, negative = inhibition",Potency,outcome
CC(=O)O[C@@](C)(C(=O)/C=C/C(C)(C)O)[C@H]1[C@H](O)C[C@@]2(C)[C@@H]3CC=C4[C@@H](C=C(O)C(=O)C4(C)C)[C@]3(C)C(=O)C[C@]12C,9.44% [at 33.1 µM],–,–
C[C@@H]1O[C@@H](O[C@@H]2[C@@H](O)[C@H](O[C@H]3CC[C@@]4(C)C(CC[C@]5(C)C4CC=C4[C@@H]6CC(C)(C)CC[C@]6(C(=O)O[C@@H]6O[C@H](CO)[C@@H](O)[C@H](O)[C@H]6O)CC[C@]45C)C3(C)C)O[C@H](C(=O)O)[C@H]2O)[C@H](O)[C@H](O)[C@H]1O (stereo not given in full),-3.46% [at 15.1 µM],–,–
Cc1c(CN2CCN(C(=O)C(C)O)CC2)sc2c(N3CCOCC3)nc(-c3cnc(N)nc3)nc12 (stereo not given),8.95%,–,–
NC(=O)[C@H](O[C@@H]1O[C@H](CO)[C@@H](O)[C@H](O)[C@H]1O)c1ccccc1,-24.5% [at 33.1 µM],–,–
C=CC/C=C\C/C=C\CCCCCCCc1cccc(O)c1C(=O)O,–,3.98 µM (active),–
O=C(OC[C@H]1O[C@H](O[C@]2(CO)O[C@H](CO)[C@@H](O)[C@@H]2O)[C@H](O)[C@@H](O)[C@@H]1O)c1ccccc1,15% [at 33.1 µM],–,–
C/C=C/C(O)C1OC(=O)CC1Nc1ccc(C(=O)O)cc1 (stereo not given),-4.34%,–,–
COc1c(Nc2ncc(Cl)c(N[C@H]3[C@@H](C(N)=O)[C@@H]4C=C[C@H]3C4)n2)ccc2c1CC[C@@H](N1CCOCC1)CC2,43.3%,–,–
CCN(CC)CCN(Cc1ccc(-c2ccc(C(F)(F)F)cc2)cc1)C(=O)Cn1c(SCc2ccc(F)cc2)nc(=O)c2c1CCC2,316%,–,–
CC(=O)O[C@@H]1[C@H](O)[C@@H](O[C@@H]2O[C@@H](C)[C@H](O[C@@H]3OC[C@@H](O)[C@H](O[C@@H]4OC[C@@H](O)[C@H](O)[C@H]4O)[C@H]3O)[C@@H](O[C@@H]3O[C@H](CO)[C@@H](O)[C@H](O)[C@H]3O)[C@H]2O)[C@H](OC(=O)[C@]23CCC(C)(C)C[C@H]2C2=CCC4[C@@]5(C)CC[C@H](O[C@@H]6O[C@H](C(=O)O)[C@@H](O)[C@H](O[C@@H]7OC[C@@H](O)[C@H](O)[C@H]7O)[C@H]6O[C@@H]6O[C@H](CO)[C@H](O)[C@H](O)[C@H]6O)[C@@](C)(C=O)C5CC[C@@]4(C)[C@]2(C)CC3)O[C@@H]1C (stereo not given in full),7.65% [at 10.7 µM],–,–
COc1ccc(Cl)c(Nc2nc3ccccc3nc2NS(=O)(=O)c2cccc(NC(=O)C(C)(C)N)c2)c1,–,5.01 µM (active),–
Cc1cc(Cl)ccc1COc1ccnn1-c1cc(C(=O)O)ccn1,-5.63%,–,–
O=C(/C=C/c1ccccc1)OC[C@]12O[C@H]1[C@@H](O)[C@@H]1C=CO[C@@H](O[C@@H]3O[C@H](CO)[C@@H](O)[C@H](O)[C@H]3O)[C@@H]12,20.6% [at 33.1 µM],–,–
CC(=O)O[C@@H]1C[C@H](O)[C@@]23CO[C@H](O)[C@]1(C)C2C[C@@H](O)[C@]1(C)C3C(=O)[C@H](OC(C)=O)[C@@]2(C)[C@H](c3ccoc3)C[C@H]3O[C@]321 (stereo not given in full),5.16% [at 15.1 µM],–,–
COc1ccc(/C=C/C(=O)O[C@H]2[C@H](O[C@H]3[C@@H]4C=CO[C@@H](O[C@@H]5O[C@H](CO)[C@@H](O)[C@H](O)[C@H]5O)[C@@H]4[C@@]4(CO)O[C@@H]34)O[C@@H](C)[C@H](O)[C@H]2OC(C)=O)cc1,24.7% [at 15.1 µM],–,–
COC(=O)C1(C)CCC2(C(=O)O)CCC3(C)C(=CCC4C5(C)CC(O)C(OC6OCC(O)C(O)C6O)C(C)(CO)C5CCC43C)C2C1 (stereo not given),–,–,inactive [at 15.1 µM]
O=C(O)c1cc(-c2c(-c3ccccc3)nn3ccccc23)n[nH]c1=O,–,–,inactive
CCC(C)C1NC(=O)C2CCCN2C(=O)C(NC(C)=O)C(C)OC(=O)C(Cc2ccc(OC)cc2)N(C)C(=O)C2CCCN2C(=O)C(C(C)C)NC1=O (stereo not given) (Ac-TPIVP[NMeY](Me); ester 1-C; configuration not given here),–,–,inactive [at 15.1 µM]
C=C1CC2C(C)(CCC(=O)O)C(C(C)(C)O)CCC2(C)C2C(=O)OC(C)(C(=O)OC)C(=O)C12C (stereo not given),-1.1% [at 33.1 µM],–,–
CC(NC(=O)C(O)C(C)C)C(=O)NC1C(=O)N(C)CCc2ccccc21 (stereo not given),57.9%,–,–

SMILES,"activity change, negative = inhibition",Potency,outcome
CC(C)=CCC/C(C)=C/CC/C(C)=C/COC1OC(COC2OCC(OC3OCC(O)C(O)C3O)C(O)C2O)C(O)C(OC2OC(C)C(OC3OC(C)C(OC4OCC(OC5OC(C)C(O)C(O)C5O)C(O)C4O)C(O)C3O)C(O)C2O)C1O (stereo not given),-0.102% [at 10.7 µM],–,–
C[C@]12C=C[C@@]3(CCC4[C@](C)(CO)CCC[C@@]4(C)C3CC1)C2 (stereo not given in full),–,–,inactive
C#CCN(Cc1cc2c(=O)n(C)c(CN3CCN(C)CC3)nc2cc1Cl)c1ccc(C(=O)NCc2cccnc2)cc1,–,–,inactive
CO[C@H]1C[C@@H]2CC[C@@H](C)[C@@](O)(O2)C(=O)C(=O)N2CCCC[C@H]2C(=O)O[C@H]([C@H](C)C[C@@H]2CC[C@H](n3cnnn3)[C@H](OC)C2)CC(=O)[C@H](C)/C=C(\C)[C@@H](O)[C@@H](OC)C(=O)[C@H](C)C[C@H](C)/C=C/C=C/C=C/1C,-24.6% [at 33.1 µM],–,–
O=[N+]([O-])c1cccc2[nH]c(CNc3nc(N4CCOCC4)nc4c3ncn4-c3ccsc3)nc12,3.68%,–,–
COC(=O)C12CCC(C)C(C)C1C1=CCC3C4(C)CCC(OC(C)=O)C(C)(C)C4CCC3(C)C1(C)CC2 (stereo not given),–,–,inactive [at 33.1 µM]
CC(C)c1cc(C(=O)N2CC[C@@H](NC(=O)C3CC3)C2)n[nH]1,-4.09%,–,–
O=C(CC(c1ccccc1)c1ccccc1)N1CCN(C(c2ccccc2)c2ccccc2)CC1,-9.34%,–,–
CC(C(O)/C=C/C(C)(C)O)C1CCC2(C)C3C(=O)C=C4C(CCC(O)C4(C)C)C3(C)CCC12C (stereo not given),-13.7% [at 33.1 µM],–,–
CC(=O)OC1C(OC(=O)c2ccccc2)C2C(C)(C)CC(=O)CC2(C)C23CCC(C)(C2)C(O)CC13 (stereo not given),-4.53% [at 33.1 µM],–,–
CCOc1ccc(S(=O)(=O)n2c(C)nc3ccccc32)cc1,–,–,inactive [at 33.1 µM]
CC1COC2(OC3CC4C5CC(O[C@@H]6O[C@H](C)[C@@H](O[C@@H]7O[C@@H](C)[C@H](O)[C@@H](O)[C@H]7O)[C@H](O)[C@H]6O)C6CC(O)CCC6(C)C5CCC4(C)C3C2C)C(O)C1 (stereo not given in full),-7.25% [at 15.1 µM],–,–
CC1=C2C(O)C(=O)OC(c3ccoc3)C2(C)CCC1O (stereo not given),9.19%,–,–
Cc1ccccc1CN1C2=NCCN2C(=O)C2=C1CCN(Cc1ccccc1)C2,-10.3%,–,–
C[C@@]1(O)[C@H](O)[C@@H](CO)O[C@H]1n1ccc(N)nc1=O,49.5%,–,–
COc1ccc(CN2C(=O)C(=O)c3cc(S(=O)(=O)N4CCC[C@H]4COc4cccnc4)ccc32)cc1,17.1%,–,–
CN(C)C(=O)NC1CCC(CCN2CCN(c3cccc(Cl)c3Cl)CC2)CC1 (stereo not given),–,–,inactive [at 10.7 µM]
CC1(O)CCCC2(C)C1CCC13CC(CO)C(CCC12)C3 (stereo not given),16%,–,–
C=C1C(OC2OCC(O)C(O)C2O)CC2C(C)(C)C(O)CCC2(C)C1CC/C(C)=C\CO (stereo not given),-13.2% [at 33.1 µM],–,–
C[C@@H]1O[C@@H](O[C@H]2[C@H](O)[C@@H](O)[C@H](OC[C@H]3O[C@@H](OC(=O)[C@]45CCC(C)(C)C[C@H]4C4=CCC6[C@@]7(C)CC[C@H](O[C@@H]8OC[C@H](O)[C@H](O[C@@H]9O[C@H](CO)[C@@H](O)[C@H](O)[C@H]9O)[C@H]8O)[C@@](C)(CO)C7CC[C@@]6(C)[C@]4(C)CC5)[C@H](O)[C@@H](O)[C@@H]3O)O[C@@H]2CO)[C@H](O)[C@H](O)[C@H]1O (stereo not given in full),3.05% [at 10.7 µM],–,–
